Rows were chosen to be rich in hits. Some 1.8% of all compounds tested hit in one or more screens of this group.
Neddyl block = inhibitors of cullin neddylation, primary screen, biochemical, TR-FRET, uHTS, NAE and Ubc12 | inhibition, % at 25 µM | 360,000 compounds, 0.58% hits | AID 651699, 2012; in the data active = inhibition above about 36%
Cardio protect = cardioprotection against H2O2-induced cell death, primary screen, uHTS, H9c2 cells, ATPLite luminescence; H9c2 cardiomyocytes, H2O2 injury protection, 2 h; protection from H2O2 cell death, % at 20 µM; 360,000 compounds, 0.63% hits;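 active = compounds giving at least 50% protection of heart cells from peroxide-induced death in the single-dose screen, raw or plate-pattern-corrected value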;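 also: 0% = DMSO wells with peroxide and 100% = DMSO wells without peroxide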
HDAC3 inh = HDAC3 deacetylase inhibitors, primary screen, biochemical, fluorescence, cell-free homogeneous. Histone deacetylase 3 (Homo sapiens), O15379. recombinant HDAC3, fluorogenic peptide/trypsin coupled. inhibition, % at 8.3 µM. 320,000 compounds, 0.15% hits; in the data active = inhibition above about 26%, passing the limit was not always enough
GRK2 aptamer HTS = compounds blocking aptamer binding on GRK2 – biochemical, human GRK2, bead flow cytometry, HTS, primary screen. 330,000 compounds, 0.59% hits. AID 488847, 2010. FAM-aptamer displacement from GRK2. inhibition of aptamer binding, % at 10 µM;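 active = inhibition of aptamer binding above 40%, roughly 3 SD of noise, on plates passing a quality check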;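 also: median bead fluorescence of bound FAM aptamer so fluorescent compounds give negative values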
Target sequence (P25098 whole entry, looked up): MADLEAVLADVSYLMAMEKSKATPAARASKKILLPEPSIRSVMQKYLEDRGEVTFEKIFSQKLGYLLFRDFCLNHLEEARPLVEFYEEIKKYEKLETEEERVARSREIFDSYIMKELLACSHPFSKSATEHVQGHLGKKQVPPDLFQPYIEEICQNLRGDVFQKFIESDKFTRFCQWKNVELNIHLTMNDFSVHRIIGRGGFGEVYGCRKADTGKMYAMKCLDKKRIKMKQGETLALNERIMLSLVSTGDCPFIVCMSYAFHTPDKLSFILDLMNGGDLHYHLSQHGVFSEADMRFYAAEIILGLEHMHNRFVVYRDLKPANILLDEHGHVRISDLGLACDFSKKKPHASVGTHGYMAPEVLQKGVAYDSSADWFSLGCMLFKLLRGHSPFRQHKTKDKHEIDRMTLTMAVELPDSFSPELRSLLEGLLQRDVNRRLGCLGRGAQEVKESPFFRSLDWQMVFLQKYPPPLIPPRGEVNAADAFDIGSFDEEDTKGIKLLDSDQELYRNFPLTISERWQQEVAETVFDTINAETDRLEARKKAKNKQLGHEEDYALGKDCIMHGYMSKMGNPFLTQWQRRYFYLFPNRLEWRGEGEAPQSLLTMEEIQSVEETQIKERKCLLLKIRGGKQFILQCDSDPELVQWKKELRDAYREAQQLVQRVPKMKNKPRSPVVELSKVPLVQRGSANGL
GRK2 inh confirm = GRK2 aptamer-displacing inhibitors, retest, confirmation, biochemical, cherry pick 1, bead flow cytometry; 2,000 compounds, 4% hits; aptamer displacement, % at 10 µM; bead-bound GRK2, FAM-aptamer displacement; shares compounds with GRK2 aptamer HTS;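 active = aptamer displacement above 40%, near three times the noise of non-fluorescent compounds, on plates passing quality checks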;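 also: negative values mostly reflect intrinsic compound fluorescence rather than true enhancement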
Aptamer quench 1 = quenches fluorescent RNA aptamer, GRK2 hit artifact | shares compounds with GRK2 aptamer HTS | Fluorescent RNA aptamer beads, quenching, flow cytometry; stronger effect = higher value | fluorescence change (kMESF span), kMESF (test concentration not listed) | 110 tested, under 10 active;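 active = compounds whose bead fluorescence drops by more than 37 kMESF across the dose range, marking them as dye quenchers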
Aptamer quench SP = counter-screen for GRK2 aptamer inhibitors: fluorescent aptamer quenchers. shares compounds with GRK2 aptamer HTS. Carboxyfluorescein RNA aptamer on beads, flow cytometry quenching; stronger effect = lower value. fluorescence response (% of DMSO), % at 10 µM. 2,000 tested, under 10 active;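 active = compounds that quench the bead-bound fluorescent RNA probe, cutting fluorescence to under half of the solvent control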;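 also: counterscreen run without GRK2 so only probe quenching by compound is measured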
GRK2 confirm 2 = GRK2 aptamer-displacing inhibitors, hit retest, confirmation, biochemical, cherry pick 2, bead flow cytometry | shares compounds with GRK2 aptamer HTS | bead-bound GRK2, FAM-aptamer displacement | inhibition of aptamer binding, % at 10 µM | 360 tested, under 10 active | AID 504782, 2011;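 active = inhibition of aptamer binding above 40%, about triple the noise seen with nonglowing compounds, on plates passing quality control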;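 also: negative values mostly come from compounds that fluoresce themselves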
Aptamer quench3 = fluorescence quenching of FAM-labeled RNA aptamer, dose response, artefact control for GRK2 aptamer inhibitor project, biochemical, flow cytometry, cherry pick 2. shares compounds with GRK2 aptamer HTS. change in fluorescence (kMESF span), kMESF (no concentration beside the values). Streptavidin beads. AID 504819, 2011. 25 tested, under 10 active;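 active = compounds quenching the bead-bound labeled aptamer, with fluorescence dropping by more than 37 kMESF over the dose range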
FAM quench CP2 = aptamer fluorescence quenching in GRK2 counter-screen | shares compounds with GRK2 aptamer HTS | carboxyfluorescein RNA aptamer beads, flow cytometry quenching; stronger effect = lower value | fluorescence response vs DMSO, % at 10 µM | 360 tested, under 10 active | AID 588494;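 active = response vs DMSO under 50%, meaning signal dropped by over half, treated as fluorescence quencher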;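 also: labelled aptamer on streptavidin beads without GRK2 as a quench counter-screen; 100% = bead fluorescence of DMSO wells and lower means quenching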
FAM quench PS1 = quenchers of FAM-labeled RNA aptamer fluorescence, dose response, artefact control for GRK2 aptamer binding project, biochemical, powder set 1, flow cytometry. shares compounds with GRK2 aptamer HTS. Bead-bound FAM RNA aptamer fluorescence quenching; stronger effect = lower value. fluorescence ratio to DMSO, % at 11.1 µM. 35 tested, under 10 active. AID 588496, 2011;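 active = compounds that dim the fluorescent label, raw bead signal shifting by over 33 units between lowest and highest dose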
Neddyl conf = blockade of NEDD8 conjugation to cullin – biochemical, TR-FRET, single concentration, confirmation. shares compounds with Neddyl block. TR-FRET cullin neddylation biochemical assay. calls only at 25 µM. 1,800 compounds, 13% hits; in the data active = inhibition above about 40%;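 also: neddylation substrate is the cullin 1 ring ligase complex with SKP2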
* = called active by the depositor.

For CCC(CC)=NNc1ccc([N+](=O)[O-])cc1[N+](=O)[O-] the results were Neddyl block -14, Cardio protect 0, HDAC3 inh -5, GRK2 aptamer HTS 61*, GRK2 inh confirm 2 and Aptamer quench SP 94.
For CCc1ccccc1NC(=O)CCS(=O)(=O)c1ccc(Br)cc1 the results were Neddyl block 1, Cardio protect -4, HDAC3 inh -8, GRK2 aptamer HTS 57*, GRK2 inh confirm 30, Aptamer quench 1 -0.1, Aptamer quench SP 96, Aptamer quench3 -1.3 and FAM quench PS1 99.
Cc1cccc(C)c1NC(=O)CN1C(=O)CCSc2ccc(S(=O)(=O)N3CCCC3)cc21 was read as Neddyl block 0, Cardio protect -6, HDAC3 inh 6, GRK2 aptamer HTS 42*, GRK2 inh confirm -3 and Aptamer quench SP 99.
`CCOc1ccccc1NC(=O)CCS(=O)(=O)c1ccc(Br)cc1` gave Neddyl block 4, Cardio protect -1, HDAC3 inh -3, GRK2 aptamer HTS 98*, GRK2 inh confirm 92*, Aptamer quench 1 -4, Aptamer quench SP 95, Aptamer quench3 0.2 and FAM quench PS1 100.
Screening O=C(CCS(=O)(=O)c1ccc(Br)cc1)NC1CCCC1 returned Neddyl block -2, Cardio protect 9, HDAC3 inh 0, GRK2 aptamer HTS 80*, GRK2 inh confirm 61*, Aptamer quench 1 0.6, Aptamer quench SP 99 and Aptamer quench3 4.6.
NCCC(=O)NC[C@H]1O[C@@H](n2cnc3c(N)ncnc32)[C@H](O)[C@@H]1O was read as Neddyl block -5, Cardio protect 12 and GRK2 aptamer HTS 3.
CCOc1ccccc1C1C(C#N)=C(N)Oc2cc(N)ccc21 (stereo unspecified) was read as Neddyl block 47*, Cardio protect -1, HDAC3 inh -6, GRK2 aptamer HTS 97*, GRK2 inh confirm -2, Aptamer quench SP 103 and Neddyl conf inactive.
`C/C=C(\C)C(=O)OC(C)(C)[C@H]1Cc2cc3ccc(=O)oc3cc2O1` gave Cardio protect -3, HDAC3 inh -7 and GRK2 aptamer HTS 1.
`Nc1ncnc2c1CN(Cc1ccccc1)CC2` gave Neddyl block 8 and Cardio protect 18.
Screening O=C(CCS(=O)(=O)c1ccc(Br)cc1)Nc1cc(F)ccc1F returned Neddyl block 5, Cardio protect 1, HDAC3 inh 0, GRK2 aptamer HTS 82*, GRK2 confirm 2 26, Aptamer quench3 1.4, FAM quench CP2 100 and FAM quench PS1 99.
For CCOc1ccccc1C1c2[nH]c3ccccc3c2C[C@H]2C(=O)N(C3CCN(Cc4ccccc4)CC3)CC(=O)N12 (stereo partly specified) the results were Neddyl block -5, Cardio protect 0, HDAC3 inh -2, GRK2 aptamer HTS 0, GRK2 inh confirm -13 and Aptamer quench SP 101.
For Cc1nc2nc(SCC(=O)NCCCN3CCCC(C)C3)nn2c(C)c1Cc1ccccc1Cl (stereo unspecified) the results were Neddyl block -10, Cardio protect -4, HDAC3 inh 2 and GRK2 aptamer HTS 0.
`CCOc1ccc(NC(=O)CCS(=O)(=O)c2ccc(Br)cc2)cc1` gave Neddyl block -5, Cardio protect -7, HDAC3 inh 2, GRK2 aptamer HTS 83*, GRK2 confirm 2 60*, Aptamer quench3 -0.2, FAM quench CP2 102 and FAM quench PS1 102.
`COc1ccccc1C(CNC(=O)c1ccc(S(=O)(=O)NCc2ccco2)cc1)N(C)C` (stereo unspecified) gave Neddyl block 5, Cardio protect 6, HDAC3 inh -2 and GRK2 aptamer HTS 0.
COc1ccc(CN2CCN(C(C)C)C(CCO)C2)cc1Cn1cncn1 (stereo unspecified) was read as Neddyl block 0, Cardio protect 4, HDAC3 inh 2, GRK2 aptamer HTS 46*, GRK2 inh confirm -3 and Aptamer quench SP 98.
`Cn1c(=O)c2c(nc(N/N=C/c3cccs3)n2Cc2ccccc2)n(C)c1=O` gave Cardio protect -8, HDAC3 inh inconclusive and GRK2 aptamer HTS 0.
`O=C(O)c1cc(S(=O)(=O)N2CCCCC2)ccc1N1CCOCC1` gave Neddyl block 8, Cardio protect 0, HDAC3 inh 0 and GRK2 aptamer HTS 0.
Screening CC1=C(C)CC(C(=O)NCc2ccc3c(c2)OCO3)C(C(=O)O)C1 (stereo unspecified) returned Neddyl block 5, Cardio protect 2, HDAC3 inh -8 and GRK2 aptamer HTS 2.
Nc1nc(COC(=O)C2CC(=O)N(CCc3ccccc3)C2)nc(Nc2ccccc2)n1 (stereo unspecified) was read as Neddyl block -21, Cardio protect 7, HDAC3 inh -2 and GRK2 aptamer HTS 0.
Screening O=C(NCc1ccncc1)c1cccc(Cn2cc(Br)cn2)c1 returned Neddyl block 10, Cardio protect -6, HDAC3 inh 1, GRK2 aptamer HTS 0, GRK2 inh confirm 4 and Aptamer quench SP 98.
For CSCCC(NC(=O)c1ccccc1Br)C(=O)NNC(=O)c1cc(C)oc1C (stereo unspecified) the results were Neddyl block -4, Cardio protect -6, HDAC3 inh 2 and GRK2 aptamer HTS 2.
